The target in assay [1] is Calcium and integrin-binding protein 1 (Homo sapiens) (UniProt Q99828). The experiment in a line: Primary qHTS for Identification of Calcium Integrin Binding Protein 1 (CIB1) Competitor (AID 1508620).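 Also: GST tagged CIB1 binding a fluorescein labelled alphaIIb integrin peptide tracer; top concentration of the series differs between compounds; % is scaled to controls: 0 for no effect and ±100 for the full control effect.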 In short, it runs like this:
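Fluorescence polarization competition: CIB1-GST (1 uM final) preincubated with compound 15 min at room temperature, then FITC-labeled alphaIIb peptide (100 nM final) added for another 15 min. Polarization read at Ex 480/Em 540.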

Assay [2] deals with N-terminal Xaa-Pro-Lys N-methyltransferase 1 (Homo sapiens) (UniProt Q9BV86). The assay is described as follows: Confirmatory qHTS for Inhibitors of N-terminal methyltransferase 1 (NTMT1): MTaseGlo Assay (AID 1645874). Also: nearly all actives have a fitted effect of over 65% in size. Also: potency is read from the fitted curve at half-maximal effect.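 As to activity change, negative = inhibition: luminescence from SAH made as NTMT1 methylates SPKRIA peptide using SAM; 0% = DMSO control and -100% = no-enzyme control.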 Summed up: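 Enzyme mix (125 nM NTMT1, 100 uM SAM) + compound, 15 min RT; + 1 uM SPKRIA, 30 min RT, dark; MTase-Glo reagent 30 min, detection solution 30 min; luminescence. % inhibition vs no-enzyme/DMSO controls, 4-parameter Hill fit.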
On the technique in general: Quantitative high-throughput screening tests each substance at several concentrations.

Assay [3] addresses Lysosomal acid glucosylceramidase (Homo sapiens) (UniProt P04062). The experiment in a line: Glucocerebrosidase-p2 (AID 348; in the data active = potency below about 10 µM; also: potency is read from the fitted curve at half-maximal effect). Conditions: purified GBA, blue fluorogenic substrate, 40 min. Summed up: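 Normal human glucocerebrosidase (0.2 nM) with blue fluorogenic substrate (80 uM final) in citrate/phosphate pH 5.9 with 10mM sodium taurocholate, 0.01% tween-20; 40 min RT, NaOH/glycine stop; fluorescence Ex 365/Em 440; AC50 from a titration from 0.6 nM upwards.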

Assay [4] deals with Glucocorticoid receptor (Homo sapiens) (UniProt P04150). The experiment in a line: GR-GFP Redistribution (AID 450;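 active = compounds whose dose series gives a full or clear partial fitted curve of increased nuclear translocation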; also: potency is read from the fitted curve at half-maximal effect). Conditions: U2OS GR-GFP nuclear translocation, laser cytometry, 2 h.
For assay [5] the target is unchanged. The experiment in a line: GR-EFC Redistribution (AID 451; calls by dose curve; also: potency is read from the fitted curve at half-maximal effect). Conditions: CHO-K1 GR-EFC translocation, beta-gal luminescence, 2 h. In short, it runs like this: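 CHO-K1 cells stably expressing nuclear-localized β-gal enzyme acceptor and GR fused C-terminally to the enzyme donor fragment; ligand-driven nuclear translocation restores β-gal by complementation. Compounds titrated up to 46 uM final, 2 h at 37 °C; luminescence read.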

In assay [6] the target is Mitogen-activated protein kinase 10 (Mus musculus) (UniProt Q61831). The experiment in a line: JNK3 AlphaScreen Assay (AID 530; active = well fitted curve in either direction with a large enough effect, not every such curve was filed as active;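 also: kinase came from lysate of stimulated human HepG2 cells; signal reports phosphorylation of biotinylated GST-cJun 1-79 at Ser73 with 10 µM ATP; % is scaled to controls: 0 for no effect and ±100 for the full control effect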). Summed up: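 Biotinylated GST-cJun(1-79) served as substrate for JNK3 in HepG2 lysates stimulated with IL-1beta and TNF-alpha. ATP was 10 uM final, pH 7.6. Ser73 phosphorylation was quantified by AlphaScreen (680 nm excitation).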
Assay [7] addresses 3',5'-cyclic-AMP phosphodiesterase 4B (Homo sapiens) (UniProt Q07343). The assay is described as follows: qHTS Assay for Inhibitors of PDE-IV (AID 607; active = well fitted activation curve with a large enough effect in the main read-out, with a control signal flat, not every such curve was filed as active; also: % of control where 0% means no effect). In short, it runs like this:
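The readout is membrane depolarisation from a cAMP-sensing CNG channel, detected with a potential dye at ex 535/em 590. Cells were HEK293-derived (endogenous PDE-IV) at 1000 cells/well, titrated up to 22.9 uM final.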

Assay [8] can be described thus: Confirmation and Secondary Assay for Modulators of Hemoglobin Beta Chain Splicing at IVS2 654 locus (AID 910). Also: % of control where 0% means no effect. In short, it runs like this: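 HeLa cells stably carrying EGFP interrupted by mutant beta-globin IVS2-654 intron (CMV-driven) were treated with compound for 2 days at 37C; corrected splicing was scored as total peak GFP intensity per well (488 nm excitation, 500-520 nm emission).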

Assay [9] can be described thus: Confirmation and Secondary Assay for Modulators of Hemoglobin Beta Chain Splicing at IVS2 705 locus (AID 930).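 Also: HeLa cells stably expressing the EGFP-705 splicing reporter; GFP fluorescence per well restored by corrected splicing of the IVS2-705 intron in EGFP; % of control where 0% means no effect.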 Summed up: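 Read-out: total peak GFP fluorescence per well (488 nm excitation, 500-520 nm emission) by laser-scanning cytometry. Cells: HeLa EGFP-705 splicing reporter, 2 days compound exposure in Optimem/2% FCS.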
Assay [10] is described as follows: qHTS Assay for Lipid Storage Modulators (AID 1519; calls by dose curve; as to activity change, negative = inhibition: % is scaled to controls: 0 for no effect and ±100 for the full control effect). Conditions: Drosophila S3 cells, BODIPY lipid droplet/cell ratio, laser cytometry, cells loaded with oleic acid. In short, it runs like this:
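Cells seeded at 5,000 per well were treated with compounds over a concentration series and loaded with oleic acid (400 uM, as added). Lipid droplet fluorescence (488 nm excitation, 500-530 nm channel) was read by laser-scanning cytometry and normalized to 20 uM Triacsin C.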

Assay [11] can be described thus: Primary qHTS for small molecule stabilizers of the endoplasmic reticulum resident proteome: Secreted ER Calcium Modulated Protein (SERCaMP) assay (AID 1508630). Also: % is scaled to controls: 0 for no effect and ±100 for the full control effect. Summed up:
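The SH-SY5Y reporter protocol was run at 3 concentrations up to 38.3 uM (primary) or 11 concentrations (follow-up): 16 h compound, 100 nM thapsigargin for 4 h, then extracellular luciferase luminescence.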

Inconclusive results are not listed. The source made the active and inactive calls. Unless noted, calls follow the shape of the dose curve; as a rule, active = well fitted curve in the direction sought with a large enough effect; inconclusive = small, poorly fitted or top-dose-only effect, or another doubt; inactive = no such curve, though single readings can be large; an effect the other way counts as inactive or inconclusive.

Calcium and integrin-binding protein 1 (Homo sapiens), sequence (Q99828 whole entry, looked up): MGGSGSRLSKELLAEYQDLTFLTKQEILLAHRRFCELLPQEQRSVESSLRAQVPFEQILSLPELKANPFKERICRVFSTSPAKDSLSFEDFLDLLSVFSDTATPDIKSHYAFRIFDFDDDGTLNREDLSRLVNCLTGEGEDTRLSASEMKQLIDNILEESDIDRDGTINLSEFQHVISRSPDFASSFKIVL
Glucocorticoid receptor (Homo sapiens), sequence (P04150 whole entry, looked up, the tested form may be a part): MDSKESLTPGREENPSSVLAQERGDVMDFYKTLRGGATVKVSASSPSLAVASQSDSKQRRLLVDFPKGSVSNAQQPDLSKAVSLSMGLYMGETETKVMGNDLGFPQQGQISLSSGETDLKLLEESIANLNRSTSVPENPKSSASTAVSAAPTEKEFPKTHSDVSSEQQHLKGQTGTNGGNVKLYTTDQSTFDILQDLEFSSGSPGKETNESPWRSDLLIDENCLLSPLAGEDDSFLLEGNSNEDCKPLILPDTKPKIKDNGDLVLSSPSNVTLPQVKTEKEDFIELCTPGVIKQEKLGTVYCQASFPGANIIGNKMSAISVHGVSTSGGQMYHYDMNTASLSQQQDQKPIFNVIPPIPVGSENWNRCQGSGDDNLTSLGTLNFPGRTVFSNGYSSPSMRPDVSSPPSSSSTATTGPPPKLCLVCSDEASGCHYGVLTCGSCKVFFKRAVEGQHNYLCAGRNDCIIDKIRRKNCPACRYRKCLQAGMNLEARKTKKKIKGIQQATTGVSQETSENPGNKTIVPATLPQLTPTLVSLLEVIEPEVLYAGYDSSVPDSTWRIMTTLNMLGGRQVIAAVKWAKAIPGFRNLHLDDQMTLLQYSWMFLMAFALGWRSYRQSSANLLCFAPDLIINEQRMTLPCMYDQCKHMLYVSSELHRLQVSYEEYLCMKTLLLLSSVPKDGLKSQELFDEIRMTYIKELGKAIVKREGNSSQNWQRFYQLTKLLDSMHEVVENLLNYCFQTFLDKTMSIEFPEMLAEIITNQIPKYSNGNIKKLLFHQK
N-terminal Xaa-Pro-Lys N-methyltransferase 1 (Homo sapiens), sequence (Q9BV86 whole entry, looked up): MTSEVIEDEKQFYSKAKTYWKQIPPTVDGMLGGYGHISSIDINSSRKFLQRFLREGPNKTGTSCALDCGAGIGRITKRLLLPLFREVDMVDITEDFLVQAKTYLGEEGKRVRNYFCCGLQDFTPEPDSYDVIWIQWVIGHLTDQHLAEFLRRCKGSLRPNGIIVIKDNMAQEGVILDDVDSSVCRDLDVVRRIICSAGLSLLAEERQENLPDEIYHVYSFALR
3',5'-cyclic-AMP phosphodiesterase 4B (Homo sapiens), sequence (Q07343 whole entry, looked up): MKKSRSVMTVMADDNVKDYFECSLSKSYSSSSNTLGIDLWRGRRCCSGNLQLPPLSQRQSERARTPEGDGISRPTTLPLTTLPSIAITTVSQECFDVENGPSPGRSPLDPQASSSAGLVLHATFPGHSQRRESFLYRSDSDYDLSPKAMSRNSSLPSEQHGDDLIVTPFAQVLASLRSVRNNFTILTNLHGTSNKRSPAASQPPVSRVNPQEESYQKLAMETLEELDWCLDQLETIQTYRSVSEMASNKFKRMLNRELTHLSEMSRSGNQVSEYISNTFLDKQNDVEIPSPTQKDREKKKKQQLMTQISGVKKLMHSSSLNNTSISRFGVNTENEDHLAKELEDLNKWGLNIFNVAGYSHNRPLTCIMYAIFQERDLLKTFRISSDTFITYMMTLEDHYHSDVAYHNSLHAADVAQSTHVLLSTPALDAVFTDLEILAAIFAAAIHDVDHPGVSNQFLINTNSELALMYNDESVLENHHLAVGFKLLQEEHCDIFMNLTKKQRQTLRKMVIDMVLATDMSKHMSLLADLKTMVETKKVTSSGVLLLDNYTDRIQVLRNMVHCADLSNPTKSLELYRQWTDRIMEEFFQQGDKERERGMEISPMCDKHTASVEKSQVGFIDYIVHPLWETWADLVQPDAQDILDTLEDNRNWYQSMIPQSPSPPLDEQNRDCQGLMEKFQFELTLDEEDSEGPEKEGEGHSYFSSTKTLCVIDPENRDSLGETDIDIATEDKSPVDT
Lysosomal acid glucosylceramidase (Homo sapiens), sequence (P04062 whole entry, looked up): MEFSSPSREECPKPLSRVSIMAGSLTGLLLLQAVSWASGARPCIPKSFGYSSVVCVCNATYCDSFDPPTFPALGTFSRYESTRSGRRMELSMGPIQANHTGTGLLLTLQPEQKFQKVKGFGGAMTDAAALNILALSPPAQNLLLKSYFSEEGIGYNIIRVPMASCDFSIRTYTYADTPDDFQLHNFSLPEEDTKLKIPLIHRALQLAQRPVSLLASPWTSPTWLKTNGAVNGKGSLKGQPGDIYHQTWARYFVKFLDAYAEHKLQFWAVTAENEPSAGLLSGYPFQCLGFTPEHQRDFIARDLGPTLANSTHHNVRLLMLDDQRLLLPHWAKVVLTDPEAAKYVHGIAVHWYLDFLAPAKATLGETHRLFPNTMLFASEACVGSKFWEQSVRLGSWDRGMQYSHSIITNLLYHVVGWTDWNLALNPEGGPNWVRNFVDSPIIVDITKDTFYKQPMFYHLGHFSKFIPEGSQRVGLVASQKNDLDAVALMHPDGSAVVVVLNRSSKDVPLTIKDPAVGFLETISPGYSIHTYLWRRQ

With `Cn1nnnc1Sc1ncnc2scc(-c3cccc(S(C)(=O)=O)c3)c12`, in [1], the Potency result was “inactive”.
For `CC(=O)Nc1sc2c(c1-c1ccc3scnc3c1)CCNC2`, the Potency entry in assay [1] was “inactive”. The Potency in assay [2] is 44.7 µM (active).
As to `c1cncc(CNc2ncnc3ccc(-c4cccnc4)cc23)c1`, the Potency in assay [3] is > 11.4 µM (inactive); in [4], > 46 µM (inactive); in [5] it was > 46 µM (inactive). For the same compound, the call in [6], in [8] and in assay [9] was inactive. Further, the Potency entry in assay [7], in assay [1] and in assay [11] was “inactive” throughout. In addition, in [10] (at 57.5 µM (top of the series)), the activity change, negative = inhibition was 7.28% (inactive). Besides, the results for the max response in assay [10] (measured here: cell count channel max response) and in assay [10] (measured here: lipid channel max response) were -9.9% and -4.35%, respectively.
Turning to `O=C(NCCc1ccccc1)C1CCN(c2nc(-c3ccc(Br)cc3)cs2)CC1`, the Potency result in [1] and in assay [2] was “inactive” each time.

The record behind these values is PubChem BioAssay (NCATS).
